From PubChem
NPSR antagonist = blocks cAMP signaling of the human neuropeptide S receptor. CHO-NPSR cells, cAMP TR-FRET, antagonist mode. Potency, µM (doses to about 38.3 µM), usual class: inhibitors. 1% of 220,000 active. AID 1461; also: nearly all actives have a fitted effect of over 50% in size
Target sequence (Q6W5P4 whole entry, looked up): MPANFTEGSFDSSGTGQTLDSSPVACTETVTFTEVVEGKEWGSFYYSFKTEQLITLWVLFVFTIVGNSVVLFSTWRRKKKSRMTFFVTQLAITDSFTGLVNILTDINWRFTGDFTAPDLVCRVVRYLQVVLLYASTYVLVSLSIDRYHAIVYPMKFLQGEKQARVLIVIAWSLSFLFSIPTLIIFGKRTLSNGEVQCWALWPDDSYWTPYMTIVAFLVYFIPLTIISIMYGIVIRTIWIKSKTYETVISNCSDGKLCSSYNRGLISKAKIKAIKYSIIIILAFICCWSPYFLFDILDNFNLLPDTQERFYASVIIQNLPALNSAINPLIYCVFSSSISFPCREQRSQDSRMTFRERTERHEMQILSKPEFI
Tau fluor counter = counter-screen for tau fibril formation inhibitors; 0.93% of 280,000 active; tau K18 P301L Alexa594 fluorescence, heparin fibrillization; Potency, µM (doses to about 57.7 µM); AID 1463; also: nearly all actives have a fitted effect of over 55% in size
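Human K18 P301L tau (15 uM unlabeled plus 0.24 uM Alexa 594-labeled, final) in 100 mM sodium acetate pH 7 was mixed with compound and 20 uM heparin and incubated 6 hr at 37 C.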
Tau ThT inhib = blocks human tau fibril formation measured by thioflavin T | recombinant tau K18 P301L (four-repeat tau fragment), heparin-induced fibrillization, ThT fluorescence | Potency, µM (titrated, usually from 57.4 µM), hits mostly inhibitors | 2.1% of 270,000 active | AID 1460; also: nearly all actives have a fitted effect of over 55% in size
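Recombinant human tau K18 fragment […] carrying P301L, 15 uM unlabeled plus 0.24 uM Alexa 594-labeled, was fibrillized with 20 uM heparin in 100 mM sodium acetate pH 7 for 6 hr at 37 C; 30 uM ThT fluorescence read after 1 hr.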
KDM4E inh = JMJD2E (human) inhibition; 1.6% of 230,000 active; Potency, µM (top dose mostly 57.1 µM), hits mostly inhibitors; JMJD2E catalytic domain, FDH-coupled NADH fluorescence (FDH is formaldehyde dehydrogenase); B2RXH2; active = well fitted inhibition curve with a large enough effect, not every such curve was filed as active; inconclusive = small, poorly fitted or top-dose-only effect, or another doubt; inactive = no such curve, though single readings can be large or run the other way; also: nearly all actives have a fitted effect of over 50% in size
Target sequence (B2RXH2 1-337 limits assumed): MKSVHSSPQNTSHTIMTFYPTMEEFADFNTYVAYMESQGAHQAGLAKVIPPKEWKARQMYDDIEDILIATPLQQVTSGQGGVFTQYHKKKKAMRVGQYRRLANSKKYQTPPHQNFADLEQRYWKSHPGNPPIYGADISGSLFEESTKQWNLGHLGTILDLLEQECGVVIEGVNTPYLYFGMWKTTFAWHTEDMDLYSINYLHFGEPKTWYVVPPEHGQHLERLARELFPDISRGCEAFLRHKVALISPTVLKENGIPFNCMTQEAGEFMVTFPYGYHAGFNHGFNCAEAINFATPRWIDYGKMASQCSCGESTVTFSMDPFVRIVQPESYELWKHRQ
PNC assembly inh = blocks assembly of the perinucleolar compartment; AID 2417; 3.1% of 140,000 active; PC3M PTB-GFP, PNC prevalence imaging, 16 h; active compounds read low; activity change (PNC), negative = inhibition, % at 10 µM;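 active = readout at or below -70, meaning at least 70% loss of cells showing the perinucleolar compartment, a nuclear body marking cancer cells; inconclusive = readout between -30 and a set limit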
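PC3M cells stably expressing PTB-GFP, 750–1000 cells/well, treated 16 h at 37 °C with compound (23 nl of library stock), in duplicate. After paraformaldehyde fixation and Hoechst stain, imaged at 20x; PNC prevalence scored by image analysis.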
Tau FP inhib = inhibitors of human tau fibril formation. P10636. K18 P301L tau heparin fibrillization, Alexa594 FP, 6 h. Potency, µM (highest dose often 57.7 µM), most hits filed as inhibitors. 0.39% of 280,000 active; also: nearly all actives have a fitted effect of over 55% in size
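Human tau K18 […] P301L fragment, 15 uM unlabeled plus 0.24 uM Alexa 594-labeled tau (final), with compound and 20 uM heparin in 100 mM sodium acetate pH 7; 6 hr at 37 C, then Alexa 594 FP read.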
Of the large screens only hits and unclear results are named; the others gave an inactive call; [ ] = dose if it differs, or a comment. The list is not random: actives were taken first. Their share in the collection is about 5.1%. Unless noted, calls follow the shape of the dose curve; as a rule, active = well fitted curve in the direction sought with a large enough effect; inconclusive = small, poorly fitted or top-dose-only effect, or another doubt; inactive = no such curve, though single readings can be large; an effect the other way counts as inactive or inconclusive.

N=C1/C(=C/c2cccs2)C(=O)N=C2SN=C(SCc3ccccc3)N12	Tau fluor counter inconclusive, Tau ThT inhib 18µM
COc1ccc(C(=O)NC(=S)Nc2cc3oc4ccccc4c3cc2OC)cc1	none
O=C(COC(=O)c1ccc(N2CCOCC2)c([N+](=O)[O-])c1)Nc1ccc2c(c1)OCO2	Tau ThT inhib inconclusive
COC(=O)c1ccc(-c2ccc(C(c3c(C)[nH][nH]c3=O)c3c(C)[nH][nH]c3=O)o2)cc1	Tau ThT inhib 5µM, KDM4E inh inconclusive, Tau FP inhib inconclusive (no result: PNC assembly inh)
CC(C)(C)c1ccc(Oc2ccc(NC(=O)CCC(=O)OCC(=O)c3ccccc3)cc2)cc1	none (no result: NPSR antagonist, KDM4E inh, PNC assembly inh)
C=CCN1C(c2ccccc2)=CS/C1=C(/C#N)c1nnc(N2CCOCC2)n1-c1ccccc1	KDM4E inh inconclusive
Cc1ccc(NCC(=O)c2ccc([N+](=O)[O-])cc2)cc1	Tau fluor counter inconclusive, Tau ThT inhib 17.8µM, Tau FP inhib inconclusive (no result: PNC assembly inh)
Cn1cccc1/C=C1\SC(=Nc2ccc(O)cc2)NC1=O	Tau fluor counter inconclusive, Tau ThT inhib 4.5µM (no result: PNC assembly inh)
Cc1ccccc1-c1noc(CCC(=O)Nc2cccc(C)c2C)n1	none (no result: NPSR antagonist, KDM4E inh, PNC assembly inh)
Cc1nn(-c2ccccc2)c(OC(=O)c2ccc(Br)cc2)c1S(=O)(=O)c1ccccc1	none (no result: NPSR antagonist, KDM4E inh, PNC assembly inh)
O=C1CC(N(CCc2ccccc2)C(=S)Nc2ccccc2)C(=O)N1c1ccc(Br)cc1 (stereo not given)	NPSR antagonist inconclusive, Tau fluor counter inconclusive, Tau ThT inhib inconclusive, Tau FP inhib 7.9µM
COc1cccc(-c2cn3c(n2)sc2cc(C(=O)NCCc4ccccc4)ccc23)c1	none (no result: NPSR antagonist, KDM4E inh, PNC assembly inh)
C=CCN1CCc2c(cc(O)c(O)c2Cl)C(c2ccccc2)C1 (stereo not given)	Tau ThT inhib inconclusive, KDM4E inh 13µM (no result: PNC assembly inh)
CN(C)c1ccc(NC(=S)NC(=O)/C=C/c2ccco2)cc1	Tau ThT inhib inconclusive (no result: PNC assembly inh)
COc1cccc(C(=O)/C=C/Nc2cc(C)ccc2O)c1	NPSR antagonist inconclusive, Tau fluor counter 16µM[quencher], Tau ThT inhib 3.5µM, KDM4E inh inconclusive
c1ccc(-c2noc(-c3cccnc3NCc3ccco3)n2)cc1	none (no result: NPSR antagonist, KDM4E inh, PNC assembly inh)
O=C(NCCc1c[nH]c2ccccc12)OCCSS(=O)(=O)O	Tau ThT inhib 14µM, KDM4E inh inconclusive, Tau FP inhib inconclusive (no result: PNC assembly inh)
COc1ccc(-n2c(C)cc(/C=C/c3nc(O)c([N+](=O)[O-])c(=O)[nH]3)c2C)cc1	Tau ThT inhib 16µM (no result: PNC assembly inh)
Cc1cccc2c1NC(=O)/C2=C\C(=O)c1cccs1	Tau ThT inhib 22µM
CC1=NN(c2ccccc2)C(=O)C1C=Nc1ccc(N(C)C)cc1 (stereo not given)	Tau fluor counter inconclusive, Tau ThT inhib 7.94µM, KDM4E inh inconclusive (no result: PNC assembly inh)
Clc1ccc(-c2cnn3c(-c4ccncc4)ccnc23)cc1	Tau ThT inhib 2.5µM (no result: PNC assembly inh)
COc1ccc(-n2nc(C(=O)N3CCN(c4cccc(C)c4)C(C)C3)c3c4ccccc4n(C)c3c2=O)cc1Cl (stereo not given)	none (no result: NPSR antagonist, KDM4E inh, PNC assembly inh)
COC(=O)c1cccc(Nc2cc(C)nc(-c3ccccc3O)n2)c1	NPSR antagonist inconclusive, Tau fluor counter inconclusive, Tau ThT inhib inconclusive, Tau FP inhib 11µM
Cc1[nH]c2ccccc2c1/C=N/Nc1nncn1N	Tau fluor counter inconclusive, Tau ThT inhib 14µM, KDM4E inh inconclusive (no result: PNC assembly inh)
Oc1[nH]c2ccc(Br)cc2c1N=NC(=S)Nc1ccc(F)cc1	none (no result: Tau ThT inhib, PNC assembly inh)
Fc1ccc(Nc2ccc3ccccc3n2)c(F)c1	KDM4E inh 22.4µM (no result: PNC assembly inh)
CC(C)(C)c1cc[n+](C2=C([O-])c3ccccc3C(=O)/C2=N\S(=O)(=O)c2cccs2)cc1	NPSR antagonist inconclusive, Tau fluor counter inconclusive, Tau ThT inhib 18µM, KDM4E inh inconclusive (no result: PNC assembly inh)
Cc1cc(C)cc(NC(=O)[C@H]2O[C@@H]3OC(C)(C)O[C@@H]3[C@H]3OC(C)(C)O[C@H]32)c1	Tau FP inhib inconclusive (no result: NPSR antagonist, KDM4E inh, PNC assembly inh)
CC(=O)Nc1ccc(S(=O)(=O)Nc2nnc(CC(C)(C)C)s2)cc1	Tau ThT inhib 4µM (no result: PNC assembly inh)
Cn1nc(C(C)(C)C)cc1NC(=O)Nc1cc(Cl)cc(Cl)c1	Tau fluor counter 7.1µM[quencher], Tau FP inhib 25µM (no result: PNC assembly inh)
CCCCC#CC1C=CC(OC(C)=O)C(COC(C)=O)O1 (stereo not given)	Tau FP inhib inconclusive (no result: NPSR antagonist, KDM4E inh, PNC assembly inh)
CCOC(=O)c1ccc2[nH]cc(C(C)=O)c(=O)c2c1	none
O=C(N/N=C/c1c(F)cccc1Cl)c1ccc(Cn2cc(Br)cn2)o1	PNC assembly inh -114
CC(C)(C)C(=O)NC1(C(F)(F)F)NC(=O)N(Cc2ccccc2)C1=O (stereo not given)	none (no result: PNC assembly inh)
CCOc1cccc(NC(=O)CSc2ncc(-c3ccccc3)[nH]2)c1	Tau fluor counter inconclusive, Tau ThT inhib inconclusive (no result: NPSR antagonist, KDM4E inh, PNC assembly inh)
Nc1nc(=S)c2ncn(C3OC(CO)C(O)C3O)c2[nH]1 (stereo not given)	Tau fluor counter inconclusive, Tau ThT inhib 11µM, KDM4E inh inconclusive, Tau FP inhib inconclusive (no result: PNC assembly inh)
COc1cc2c(cc1OC)C1Cc3ccc(OC)c(OC)c3CN1CC2 (stereo not given)	PNC assembly inh -86
Cc1ccc(S(=O)(=O)N2CCC(C(=O)C3C(=O)CC(C)(C)CC3=O)CC2)cc1	none (no result: PNC assembly inh)
Cc1ccc(NC(=O)c2ccc(NCCN)c([N+](=O)[O-])c2)cc1Cl	Tau fluor counter inconclusive, Tau ThT inhib 12.6µM
CCN1CCN(c2csc3ccc(Cl)cc3c2=O)CC1	Tau ThT inhib inconclusive (no result: NPSR antagonist, KDM4E inh, PNC assembly inh)
CC(c1nnnn1C1CCCCC1)N(Cc1ccccc1)Cc1cccnc1 (stereo not given)	PNC assembly inh -100
Cc1ccc(NCCC(=O)c2cccc([N+](=O)[O-])c2)c(C)c1	Tau fluor counter 15.8µM[quencher], Tau ThT inhib inconclusive, PNC assembly inh -83.9, Tau FP inhib inconclusive
Cc1cccc2cc(CN(Cc3ccco3)C(c3nnnn3CCc3ccccc3)C(C)C)c(=O)[nH]c12 (stereo not given)	NPSR antagonist 13µM, KDM4E inh 18µM, PNC assembly inh -99
COC(=O)c1ccc2nc(Nc3nc4c(F)cc(F)cc4s3)sc2c1	Tau fluor counter inconclusive, Tau ThT inhib inconclusive, PNC assembly inh -100, Tau FP inhib inconclusive
COc1ccc(C2CC(c3ccc(F)cc3)Nc3nc(N)nn32)cc1 (stereo not given)	none
Cc1cccc(COCC(Cc2ccccc2)N2CCN(C(=O)c3ccc(C(F)(F)F)cc3)CCC2=O)c1 (stereo not given)	Tau ThT inhib inconclusive, PNC assembly inh -80
COc1ccc(CCN(C(=S)Nc2ccccc2)C2CC(=O)N(c3ccccc3)C2=O)cc1 (stereo not given)	NPSR antagonist inconclusive, Tau fluor counter inconclusive
O=C(CSC1=NCCS1)NC(c1ccccc1)c1ccccc1	Tau ThT inhib 16µM, Tau FP inhib inconclusive
O=c1c(=Nc2ccccc2O)c(=O)c2ccccc12	Tau ThT inhib 10µM, Tau FP inhib inconclusive (no result: PNC assembly inh)
COCCCNc1ncnc2c1cnn2-c1ccc(F)cc1	none (no result: NPSR antagonist, KDM4E inh, PNC assembly inh)
CC(C)C[C@H](N)c1nnc(S(=O)(=O)Cc2cccc(F)c2)o1	Tau ThT inhib inconclusive
Cc1cccc(C)c1OCc1n[nH]c(=S)o1	none
